Measured values as given in PubChem BioAssay.
Calls of active or inactive are those of the source.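 The calls were made as follows, unless noted: active = fluorescence ratio normalized to control raised more than 50% in primary screen plus both repeat runs; inactive = the rest.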

system: TRPC4 beta (transient receptor potential cation channel C4), mouse; assay: TRPC4 cation channel opening, retest – cell-based, Fluo4 calcium, HEK293 TRPC4beta/mu-opioid, duplicates, 10 µM, confirmation (AID 2426); details: Fluo4 calcium fluorescence, at 10 µM

outcome, inactive:
CCN1CCN(c2ccc(S(=O)(=O)N3CCCCC3)cc2NC(=O)c2cccc(OC(F)F)c2)CC1
Fc1ccc(CN2C3=NCCCN3c3ccccc32)cc1
COc1ccc(-n2cc(CNCc3cnc4ccccn34)c(-c3cccc(F)c3)n2)cc1
N=c1c(C(=O)NCc2ccc(F)cc2)cc2c(=O)n3ccccc3nc2n1Cc1ccco1
O=C1CC2(CCN(S(=O)(=O)c3ccccc3F)CC2)Oc2ccccc21
O=C1Cc2ccccc2Sc2c(OCCN3CCCCC3)cccc21
C/C(CC(=O)NCc1ccc(Cl)cc1)=N\NC(=O)COc1ccc(C)cc1Br
CCCCNc1c(-c2ccc(SC(C)CC)c(OC)c2)nc2ccc(C)cn12 (stereo not drawn)
CCOC(=O)C1NN=C(C(=O)c2ccccc2)C1c1ccc(Cl)cc1 (stereo not drawn)
O=[N+]([O-])c1ccc(N2CCN(CCOc3nonc3-c3ccccc3)CC2)c(Cl)c1
COc1ccc(-c2cc(C(=O)N3CC(C)CC(C)C3)c3ccccc3n2)cc1 (stereo not drawn)
COC(=O)c1cc(N2CCN(C)CC2)nc2ccccc12
COc1cc(C2c3c(-c4ccccc4)n[nH]c3C(=O)N2c2ccccc2)ccc1O (stereo not drawn)
O=C(c1ccccc1)c1coc2ccc(O)c(CN3CCOCC3)c12
CN(C)S(=O)(=O)c1cccc(COC(=O)c2ccc(Cl)cc2O)c1
CCOC(=O)C1=C(C)N(c2ccccc2)C(=O)NC1c1cccc([N+](=O)[O-])c1 (stereo not drawn)
Cc1cc(=O)oc2cc(NC(=S)NCc3ccccn3)ccc12
Cc1nnc(Sc2cc(NCCCO)c([N+](=O)[O-])c3nonc23)s1
CCOC(=O)C1=NNC(C(=O)c2ccc(Cl)cc2)C1c1ccc(OC)cc1 (stereo not drawn)
CN1CCN(NC(=O)Nc2cc(Cl)cc(Cl)c2)CC1
Cc1ccc(C[n+]2cccc(-c3ccccc3)c2)c(C)c1
Cc1ccc(C(=O)C[n+]2cccc3cc(C)ccc32)cc1
COc1ccc(OC)c(NC(=O)COC(=O)Cc2ccc(-c3ccccc3)cc2)c1
CC(C)c1ccc(C(C)NCCS(=O)(=O)c2ccc(Br)cc2)cc1 (stereo not drawn)
Cc1ccc(C)c(N(CC(=O)NC2CCCC2)C(=O)c2csnn2)c1
Cc1ccc(-n2c(N)cc(=O)nc2SCC(=O)N2CCN(c3ccccc3)CC2)cc1
N=c1c(C(=O)NCC2CCCO2)cc2c(=O)n3ccccc3nc2n1Cc1ccc(Cl)cc1 (stereo not drawn)
CN(CCNC(=O)c1ccc(/C=N/O)nc1)Cc1ccccc1
CCOC(=O)C1=C(CNCCc2ccc(Cl)cc2)NC(=O)NC1c1cccc([N+](=O)[O-])c1 (stereo not drawn)
O=C(NCC(c1ccco1)N1CCc2ccccc2C1)c1ccc(F)cc1 (stereo not drawn)
CCCc1c(-c2ccc(O)cc2)nn(-c2ccc(O)cc2)c1-c1ccc(O)cc1
Cc1ccc(-c2c(C(=O)N/N=C/c3ccc(OC(C)C)cc3)nnn2-c2nonc2N)cc1
CCOC(=O)CSc1nc2ccccc2c(=O)n1C1CCCC1
CCN1C(=O)/C(=C/C=C2\N(CC)c3cc(S(=O)(=O)N(C)C)ccc3N2c2ccccc2)SC1=S
CCCCn1c(N)c(N(CCOC)C(=O)c2ccc(-c3ccc(C(C)=O)cc3)o2)c(=O)[nH]c1=O
CC(C)CN(C(=O)C1CC1)c1c(N)n(Cc2ccccc2)c(=O)[nH]c1=O
CCOC(=O)CC(NS(=O)(=O)c1ccc(OC)c(C)c1)c1cccc([N+](=O)[O-])c1 (stereo not drawn)
Clc1ccc2nc(CN3CCCc4ccccc43)cn2c1
Cc1cc(Cl)ccc1OC(C)C(=O)Nc1ccccc1N1CCOCC1 (stereo not drawn)

system: transient receptor potential cation channel C4 beta (TRPC4), mouse; assay: TRPC4 cation channel opening, second retest – cell-based, second round, Fluo4, HEK293 TRPC4beta/mu-opioid, 1 µM, confirmation (AID 2461;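 active = primary screen active and over 50% activation in each of two duplicate runs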); details: Fluo4 calcium fluorescence, at 1 µM

outcome, inactive:
CCN1CCN(c2ccc(S(=O)(=O)N3CCCCC3)cc2NC(=O)c2cccc(OC(F)F)c2)CC1
Fc1ccc(CN2C3=NCCCN3c3ccccc32)cc1
COc1ccc(-n2cc(CNCc3cnc4ccccn34)c(-c3cccc(F)c3)n2)cc1
N=c1c(C(=O)NCc2ccc(F)cc2)cc2c(=O)n3ccccc3nc2n1Cc1ccco1
O=C1CC2(CCN(S(=O)(=O)c3ccccc3F)CC2)Oc2ccccc21
O=C1Cc2ccccc2Sc2c(OCCN3CCCCC3)cccc21
C/C(CC(=O)NCc1ccc(Cl)cc1)=N\NC(=O)COc1ccc(C)cc1Br
CCCCNc1c(-c2ccc(SC(C)CC)c(OC)c2)nc2ccc(C)cn12 (stereo not drawn)
CCOC(=O)C1NN=C(C(=O)c2ccccc2)C1c1ccc(Cl)cc1 (stereo not drawn)
O=[N+]([O-])c1ccc(N2CCN(CCOc3nonc3-c3ccccc3)CC2)c(Cl)c1
COc1ccc(-c2cc(C(=O)N3CC(C)CC(C)C3)c3ccccc3n2)cc1 (stereo not drawn)
COC(=O)c1cc(N2CCN(C)CC2)nc2ccccc12
COc1cc(C2c3c(-c4ccccc4)n[nH]c3C(=O)N2c2ccccc2)ccc1O (stereo not drawn)
O=C(c1ccccc1)c1coc2ccc(O)c(CN3CCOCC3)c12
CN(C)S(=O)(=O)c1cccc(COC(=O)c2ccc(Cl)cc2O)c1
CCOC(=O)C1=C(C)N(c2ccccc2)C(=O)NC1c1cccc([N+](=O)[O-])c1 (stereo not drawn)
Cc1cc(=O)oc2cc(NC(=S)NCc3ccccn3)ccc12
Cc1nnc(Sc2cc(NCCCO)c([N+](=O)[O-])c3nonc23)s1
CCOC(=O)C1=NNC(C(=O)c2ccc(Cl)cc2)C1c1ccc(OC)cc1 (stereo not drawn)
CN1CCN(NC(=O)Nc2cc(Cl)cc(Cl)c2)CC1
Cc1ccc(C[n+]2cccc(-c3ccccc3)c2)c(C)c1
Cc1ccc(C(=O)C[n+]2cccc3cc(C)ccc32)cc1
COc1ccc(OC)c(NC(=O)COC(=O)Cc2ccc(-c3ccccc3)cc2)c1
CC(C)c1ccc(C(C)NCCS(=O)(=O)c2ccc(Br)cc2)cc1 (stereo not drawn)
Cc1ccc(C)c(N(CC(=O)NC2CCCC2)C(=O)c2csnn2)c1
Cc1ccc(-n2c(N)cc(=O)nc2SCC(=O)N2CCN(c3ccccc3)CC2)cc1
N=c1c(C(=O)NCC2CCCO2)cc2c(=O)n3ccccc3nc2n1Cc1ccc(Cl)cc1 (stereo not drawn)
CN(CCNC(=O)c1ccc(/C=N/O)nc1)Cc1ccccc1
CCOC(=O)C1=C(CNCCc2ccc(Cl)cc2)NC(=O)NC1c1cccc([N+](=O)[O-])c1 (stereo not drawn)
O=C(NCC(c1ccco1)N1CCc2ccccc2C1)c1ccc(F)cc1 (stereo not drawn)
CCCc1c(-c2ccc(O)cc2)nn(-c2ccc(O)cc2)c1-c1ccc(O)cc1
Cc1ccc(-c2c(C(=O)N/N=C/c3ccc(OC(C)C)cc3)nnn2-c2nonc2N)cc1
CCOC(=O)CSc1nc2ccccc2c(=O)n1C1CCCC1
CCN1C(=O)/C(=C/C=C2\N(CC)c3cc(S(=O)(=O)N(C)C)ccc3N2c2ccccc2)SC1=S
CCCCn1c(N)c(N(CCOC)C(=O)c2ccc(-c3ccc(C(C)=O)cc3)o2)c(=O)[nH]c1=O
CC(C)CN(C(=O)C1CC1)c1c(N)n(Cc2ccccc2)c(=O)[nH]c1=O
CCOC(=O)CC(NS(=O)(=O)c1ccc(OC)c(C)c1)c1cccc([N+](=O)[O-])c1 (stereo not drawn)
Clc1ccc2nc(CN3CCCc4ccccc43)cn2c1
Cc1cc(Cl)ccc1OC(C)C(=O)Nc1ccccc1N1CCOCC1 (stereo not drawn)
